Assay results: PubChem BioAssay (NCI)
The panel holds about 83,000 compounds, 20% with a hit somewhere; the sample as a whole holds those more often.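 A percent growth of 40 corresponds to 60% growth inhibition; 0 means no net growth; -100 means all cells died. Active threshold: below 10.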 Unmarked numbers belong to inactive results. Activity calls are given as the source filed them.

What was measured:
Experiment in all cases: NCI-60 one-dose screen, 48 h (100 = growth as untreated, 0 = no growth, -100 = all killed)
SR leukemia = details: 10 µM unless noted
RPMI-8226 leukemia = details: 10 µM unless noted
OVCAR-8 ovarian = details: 10 µM unless noted
OVCAR-5 ovarian = details: 10 µM unless noted
OVCAR-4 ovarian = details: 10 µM
SK-OV-3 ovarian = details: 10 µM unless noted
IGROV1 ovarian = details: 10 µM unless noted
HS 578T breast = details: 10 µM unless noted
NCI/ADR-RES ovarian = details: 10 µM unless noted
T-47D breast = details: 10 µM unless noted
BT-549 breast = details: 10 µM unless noted
MDA-MB-435 melanoma = details: 10 µM unless noted
SW-620 colon = details: 10 µM unless noted
MCF7 breast = details: 10 µM unless noted
HCT-116 colon = details: 10 µM unless noted
HCC-2998 colon = details: 10 µM unless noted
KM12 colon = details: 10 µM unless noted
OVCAR-3 ovarian = details: 10 µM unless noted

| Compound | growth (SR leukemia) | growth (RPMI-8226 leukemia) | growth (OVCAR-8 ovarian) | growth (OVCAR-5 ovarian) | growth (OVCAR-4 ovarian) | growth (SK-OV-3 ovarian) | growth (IGROV1 ovarian) | growth (HS 578T breast) | growth (NCI/ADR-RES ovarian) | growth (T-47D breast) | growth (BT-549 breast) | growth (MDA-MB-435 melanoma) | growth (SW-620 colon) | growth (MCF7 breast) | growth (HCT-116 colon) | growth (HCC-2998 colon) | growth (KM12 colon) | growth (OVCAR-3 ovarian) |
| --- | --- | --- | --- | --- | --- | --- | --- | --- | --- | --- | --- | --- | --- | --- | --- | --- | --- | --- |
| CCN=C1C=CC(=C(c2ccc(N(CC)CC)cc2)c2ccc(N(CC)CC)cc2)c2ccccc21 | -7.85% (active) | -39.8% (active) | -52.7% (active) | -40.1% (active) | -18.4% (active) | -70.2% (active) | -56.7% (active) | -20.1% (active) | -16.3% (active) | -45.7% (active) | -67.2% (active) | -31.6% (active) | -42.9% (active) | -74% (active) | -45.7% (active) | -81% (active) | -86.2% (active) | – |
| FC(F)(F)c1ccc2c(c1)Sc1ccccc1N2 | 89.5% | 92.7% | 96.7% | 98.2% | 97% | 105% | 92.6% | 85.5% | 104% | 77.7% | 93.3% | 97.1% | 100% | 95.4% | 100% | 102% | 95% | – |
| COc1ccc2nc3cc(Cl)ccc3c(Nc3ccc(O)c(CN4CCCC4)c3)c2c1 | 0.0468% (active) | -25.2% (active) | -2.17% (active) | 57.4% | -4.45% (active) | 73.2% | -26.3% (active) | – | 3.27% (active) | 35.8% | 79.2% | -61.5% (active) | -65.7% (active) | 43.4% | -45% (active) | – | 19.2% | -32.1% (active) |
| CCCCN(CCCC)CC(O)c1ccc(OCc2ccccc2)c2ccccc12 (stereo not given) | 9.33% (active) | 77.3% | 89.6% | 98.4% | 93.3% | 92.4% | 61.8% | – | 77.7% | 87.5% | 111% | 51.2% | – | 95.7% | 53.5% | 70% | 74.2% | 69.2% |
| CC1(C(=O)O)CCC(N)(C(=O)O)C1(C)C (stereo not given) | 105% | 91.9% | 111% | 115% | 104% | 97% | 108% | – | 118% | 98.4% | – | 115% | 108% | 99.5% | 110% | 120% | 111% | 102% |
| CCOC(=O)COc1c(C)cc(SSc2cc(C)c(OCC(=O)OCC)c(C)c2)cc1C | 90.9% | 90.6% | 102% | 128% | 93.1% | 106% | 96.5% | – | 110% | 91.3% | – | 114% | – | 92.6% | 104% | 112% | 72.4% | 107% |
| Oc1cc(Nc2ccnc3cc(Cl)ccc23)c2ncccc2c1 | 37% | 53.5% | 70.3% | 104% | 44.4% | 85.4% | 94.3% | – | 51.8% | 52.1% | – | 70% | 66.6% | 61% | 69.3% | 112% | 87.6% | 81% |
| Cc1cc(C)c(O)c(CNCCCCCCNCc2cc(C)cc(C)c2O)c1 | -48.3% (active) | -20.8% (active) | -12.4% (active) | 13.9% | 46.1% | 84.9% | 36.4% | – | 8.8% (active) | -60.8% (active) | – | -90.8% (active) | – | -81.4% (active) | -42.9% (active) | -84.3% (active) | -38.2% (active) | 22% |
| O=C1CC(c2ccccc2)Cc2nc3ccc(Br)cc3cc21 (stereo not given) | 13.1% | 50% | 24.1% | 27.2% | 47% | 47.6% | 22% | – | 17.1% | 67.2% | 6.48% (active) | -39.8% (active) | 25.1% | 61.2% | 5.56% (active) | 27% | 8.94% (active) | -28.4% (active) |
